# Source: PubChem BioAssay AID504339 (National Center for Advancing Translational Sciences (NCATS), 2011)
# About 17,000 (4.4%) of roughly 390,000 compounds were called active. Where a call stands in place of a potency, no number is given. Another 8% or so got no clear call; they are omitted. Calls follow the shape of the dose curve; as a rule, active = well fitted inhibition curve with a large enough effect; inconclusive = small, poorly fitted or top-dose-only effect; inactive = no such curve, though single readings can be large or run the other way. This excerpt belongs to a sample that is enriched for actives.
# Biological target: Lysine-specific demethylase 4A (Homo sapiens) (UniProt O75164)
# Sequence (O75164 whole entry, looked up, the tested form may be a part): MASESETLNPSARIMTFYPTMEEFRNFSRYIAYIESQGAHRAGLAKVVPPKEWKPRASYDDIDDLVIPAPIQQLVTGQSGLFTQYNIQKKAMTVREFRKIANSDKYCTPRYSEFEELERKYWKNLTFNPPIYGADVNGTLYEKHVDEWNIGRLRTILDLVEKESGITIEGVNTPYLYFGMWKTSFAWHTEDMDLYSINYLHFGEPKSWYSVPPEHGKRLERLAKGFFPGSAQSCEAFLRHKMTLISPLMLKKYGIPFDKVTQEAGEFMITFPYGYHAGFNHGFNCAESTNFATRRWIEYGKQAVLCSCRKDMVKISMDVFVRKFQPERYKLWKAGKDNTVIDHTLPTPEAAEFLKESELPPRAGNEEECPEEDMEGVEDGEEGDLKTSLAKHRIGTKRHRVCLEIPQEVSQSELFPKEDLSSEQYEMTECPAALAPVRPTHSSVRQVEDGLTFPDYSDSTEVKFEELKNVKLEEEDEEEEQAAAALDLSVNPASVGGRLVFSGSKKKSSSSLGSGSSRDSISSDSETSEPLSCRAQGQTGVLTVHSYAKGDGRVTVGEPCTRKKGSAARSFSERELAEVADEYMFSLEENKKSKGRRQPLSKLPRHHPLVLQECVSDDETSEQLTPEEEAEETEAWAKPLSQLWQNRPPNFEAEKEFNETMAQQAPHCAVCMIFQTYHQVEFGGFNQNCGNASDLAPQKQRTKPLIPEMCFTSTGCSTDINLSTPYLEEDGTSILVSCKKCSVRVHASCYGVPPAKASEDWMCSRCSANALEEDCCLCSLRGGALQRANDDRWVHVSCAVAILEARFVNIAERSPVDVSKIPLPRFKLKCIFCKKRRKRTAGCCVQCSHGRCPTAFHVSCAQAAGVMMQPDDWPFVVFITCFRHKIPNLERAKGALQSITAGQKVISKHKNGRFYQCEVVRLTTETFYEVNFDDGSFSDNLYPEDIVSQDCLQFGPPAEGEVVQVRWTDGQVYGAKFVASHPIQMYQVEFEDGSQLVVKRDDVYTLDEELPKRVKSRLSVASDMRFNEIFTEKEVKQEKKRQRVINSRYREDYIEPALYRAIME
# Test: qHTS Assay for Inhibitors of JMJD2A-Tudor Domain; also: nearly all actives have a fitted effect of over 50% in size
# Conditions: AlphaScreen JMJD2A-Tudor / H3K4me3 peptide binding; series mostly up to 114 µM
# Potency is read from the fitted curve at half-maximal effect.
SMILES,Potency,"activity change, negative = inhibition"
Cn1c(COc2ccccc2C(C)(C)C)nc2ccccc21,inactive,–
Clc1c(OCCCn2ccnc2)ccc2ccccc12,56.2 µM (active),–
c1coc(CCNc2ncnc3ccc(-c4ccc5c(c4)OCO5)cc23)c1,56.2 µM (active),–
OCCNCc1cccc(OCc2ccccc2Cl)c1,inactive,–
O=C(COC(=O)c1ccc(F)cc1F)Nc1ncccn1,28.2 µM (active),–
COc1ccccc1-c1cc(C(F)(F)F)nc(S(=O)(=O)CCCC(=O)Nc2ccc(F)cc2F)n1,inactive,–
Cc1ccc(/C=C(\C#N)C(=O)Nc2cc(C)ccc2C)cc1,inactive,–
CCCn1c2ccccc2c2cnn(CC(=O)N(CC)c3cc(C)ccc3C)c(=O)c21,inactive,–
Cc1ccc(-c2cn3c(n2)sc2cc(C(=O)NCCCc4ccccc4)ccc23)cc1,inactive,–
O=C(Cn1cc(SCc2ccccc2)c2ccccc21)N1CCCCC1,inactive,–
Cn1c(=O)c2c(nc(Oc3ccc(C#N)cc3)n2Cc2ccc(Cl)cc2Cl)n(C)c1=O,inactive,–
CC(=O)O[C@H]1c2ccccc2-c2ccccc2[C@@H]1OC(C)=O,inactive,–
COc1ccccc1-n1c(SCC(=O)Nc2cccc(C(=O)O)c2)nnc1-c1ccccc1O,inactive,–
CCn1c(CSCc2c(Cl)cccc2Cl)n[nH]c1=S,–,-16.5% [at 11.4 µM] (inactive)
COc1ccc(-n2c(-c3ccc(OC)c(OC)c3)n[nH]c2=S)cc1,1.26 µM (active),–
CCc1ccc(NC(=O)CSc2nc3c([nH]c4ccccc43)c(=O)n2-c2cccc(OC)c2)cc1,inactive,–
S=c1[nH]nc(-c2ccco2)n1/N=C/c1ccccc1,3.55 µM (active),–
N#C/C(=C\C1=C(N2CCOCC2)C(=C\c2ccccc2)/CC1)C(=O)Nc1ccccc1F,4.47 µM (active),–
COc1ccc(C(=O)COC(=O)c2ccc3ccccc3n2)cc1,inactive,–
CCOc1ccc(C(=O)c2cn(Cc3ccccc3OC)c3ccc(F)cc3c2=O)cc1,inactive,–
COc1ccccc1CNCc1cccs1,inactive,–
Cc1ccc(NC(=O)c2cccnc2C(=O)Nc2ccc(C)cc2)cc1,inactive,–
CC1CCN(CC(=O)Nc2nccs2)CC1,inactive,–

SMILES,Potency,"activity change, negative = inhibition"
CCOc1ccc(NC(=O)c2ncoc2-c2ccco2)cc1,inactive,–
Cc1cccc(NC(=S)NCCc2ccc(Cl)cc2)c1C,inactive,–
CCc1ccc(NC(=O)c2sc3nc4c(cc3c2N)CN(CC)CC4)cc1,56.2 µM (active),–
COc1cccc(CN2CCc3nc(SCC(=O)Nc4ccccc4)[nH]c(=O)c3C2)c1,inactive,–
COc1ccc(C2CC(=O)Oc3ccc(C(C)(C)C)cc32)cc1 (stereo not drawn),inactive,–
ON=C1/C(=N\O)CC2(C/C1=N/O)OCCO2,28.2 µM (active),–
Oc1ccc(-n2nnnc2SCc2c(F)cccc2Cl)cc1,inactive,–
O=C(NCCN1C(=O)C2C3C=CC(C3)C2C1=O)Nc1ccccn1 (stereo not drawn),inactive,–
Cc1cn(C)c(CC(=O)NCc2ccc(Cl)cc2)c1C(=O)O,inactive,–
COc1cc(/C=N/O)cc(Br)c1OCc1cccc(Cl)c1,inactive,–
Cc1cc(C)c2oc(C(=O)Nc3ccc(S(=O)(=O)N(C)c4ccccc4)cc3)cc(=O)c2c1,inactive,–
CCOC(=O)c1c(S(=O)(=O)N2CCCC(C(=O)NCc3cccc(C)c3)C2)c(C)n(C)c1C (stereo not drawn),inactive,–
CN(C)c1cc(N)c2ccccc2n1 (tested in a mixture with another compound),2.82 µM (active),–
Nc1ncc(S(=O)(=O)Nc2ccc(OC(F)(F)F)cc2)cn1,inactive,–
COc1ccc(CCNC(=O)c2cnc3sc(N4CCCCCC4)nn3c2=O)cc1OC,inactive,–
COc1ccccc1N1CCN(Cc2cc(OC)c3c(c2)OCO3)CC1,inactive,–
CCCCC(=O)NC(c1ccc(OC)c(OC)c1)c1ccc2cccnc2c1O (stereo not drawn),56.2 µM (active),–
NC1=NC(c2cc(F)cc(F)c2)n2c(nc3ccccc32)N1 (stereo not drawn),inactive,–
Cc1ccc(Nc2c(-c3ccc(C)s3)nc3ccccn23)cc1,inactive,–
CC1CCCN(S(=O)(=O)c2ccc(C(=O)Nc3nnc(-c4ccncc4)o3)cc2)C1 (stereo not drawn),inactive,–
N#Cc1nc(-c2ccc(OCc3ccccc3)cc2)oc1NCCCN1CCOCC1,35.5 µM (active),–
CN(Cc1ccccc1)C(=O)CCS(=O)(=O)c1cc(Br)cc2c1N(C(=O)C1CC1)CC2,inactive,–
CCCCOc1ccc(N(CC(=O)NCC2CCCO2)C(=O)CCC(=O)Nc2cc(C)ccn2)cc1 (stereo not drawn),70.8 µM (active),–

SMILES,Potency,"activity change, negative = inhibition"
Cc1ccc(-n2c(SCC(=O)c3ccccc3)nc3c([nH]c4ccccc43)c2=O)cc1,inactive,–
COc1cc(NC(=O)COC(=O)c2ccc([N+](=O)[O-])s2)cc(OC)c1OC,inactive,–
COc1ccccc1CNc1nc2ccc(Cl)cc2n2cnnc12,inactive,–
COc1ccc(C2Nc3ccccc3C(=O)N2Cc2ccccc2)cc1Cn1nnc2ccccc21 (stereo not drawn),inactive,–
Cc1ccc(-n2c(C)cc(/C=C(\C#N)C(=O)NCC3CCCO3)c2C)cc1 (stereo not drawn),50.1 µM (active),–
O=C(NCc1cccnc1)C(=O)NCC(c1cccnc1)N1CCN(c2ccccc2)CC1 (stereo not drawn),inactive,–
CN1C(=O)c2ccccc2Sc2ccc(NC(=O)Cc3ccc(Cl)cc3)cc21,inactive,–
O=[N+]([O-])c1cccc(S(=O)(=O)NCc2ccccn2)c1,inactive,–
C[C@@H](NC(=O)c1nc[nH]c1C(=O)N1CCN(C(=O)OC(C)(C)C)CC1)c1ccccc1,79.4 µM (active),–
CCC(=O)N1CCc2cc(Br)cc(S(=O)(=O)NCc3ccc(Cl)cc3)c21,inactive,–
CC(=O)c1ccc(N2CCN(C(=O)CCc3ccccc3)CC2)cc1,inactive,–
Cc1ccc(-n2cnc3cc(C(=O)NCCC4=CCCCC4)ccc32)cc1Cl,inactive,–
O=C(CN1CCCCCC1)Nc1ccc(Br)cc1Br,inactive,–
CCOc1ccc(S(=O)(=O)NCCCn2ccnc2)cc1NC(C)=O,inactive,–
O=C1CN(Cc2ccccc2)S(=O)(=O)c2ccccc21,79.4 µM (active),–
Cc1cccc(NS(=O)(=O)c2ccc(C)c(C(=O)NCC(c3ccccc3)N(C)C)c2)c1 (stereo not drawn),inactive,–
COc1ccccc1-n1c(-c2ccc(C)cc2)cn2c3c(=O)n(C)c(=O)n(C)c3nc12,inactive,–
CN1C2CCC1CC(NC(=O)c1ccc([N+](=O)[O-])cc1)C2 (stereo not drawn),inactive,–
S=c1[nH]nc(-c2cc(-c3ccsc3)n[nH]2)n1-c1ccccc1,44.7 µM (active),–
COc1ccc(C(=O)NC(=O)CSc2nnc(-c3ccco3)n2-c2ccccc2)cc1,inactive,–
O=C(CC(=O)N/N=C\c1ccc(F)cc1)NCCc1ccccc1,inactive,–
COc1ccc(NC(=O)c2ccc3nc(CCc4ccccc4)oc3c2)c(OC)c1,inactive,–
